Assay in all cases: NCI-60 one-dose screen, 48 h (100 = growth as untreated, 0 = no growth, -100 = all killed)
One experiment concerns HT29 colon. The settings on record: 10 µM unless noted.
A further experiment deals with SNB-75 CNS. The settings on record: 10 µM unless noted.
Another experiment relates to SNB-19 CNS. The settings on record: 10 µM unless noted.
In another experiment the test system is U251 CNS. Particulars: 10 µM unless noted.
The subject of a further experiment is SK-MEL-5 melanoma. Particulars: 10 µM unless noted.
Another experiment concerns UACC-62 melanoma. Particulars: 10 µM unless noted.
Another experiment relates to LOX IMVI melanoma. The settings on record: 10 µM unless noted.
The test system of another experiment is SK-MEL-28 melanoma. The settings on record: 10 µM unless noted.
The test system of the next experiment is SK-MEL-2 melanoma. Particulars: 10 µM unless noted.
The next experiment deals with EKVX NSCLC. Particulars: 10 µM.
In another experiment the test system is SN12C renal. The settings on record: 10 µM unless noted.
A further experiment has as its system UO-31 renal. The settings on record: 10 µM unless noted.
Another experiment has as its system TK-10 renal. The settings on record: 10 µM unless noted.
The test system of another experiment is ACHN renal. The settings on record: 10 µM unless noted.
A further experiment concerns A498 renal. The settings on record: 10 µM unless noted.
For a further experiment, the system named is CCRF-CEM leukemia. Particulars: 10 µM.
The next experiment relates to MOLT-4 leukemia. The settings on record: 10 µM unless noted.
A further experiment has as its system PC-3 prostate. Particulars: 10 µM unless noted.
The next experiment relates to CAKI-1 renal. The settings on record: 10 µM unless noted.

The panel holds about 83,000 compounds, 20% with a hit somewhere; the sample as a whole holds those more often.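 Compound tested at a single concentration for 48 hours in 96-well plates; a percent growth value below 10 was scored as active.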 Unmarked numbers belong to inactive results. Active and inactive are the calls of the source.

Turning to `c1ccc(-c2cn3ccnc3c(-c3ccc4ncn(C5CCCCC5)c4c3)n2)cc1`, the growth with HT29 colon was 51.7%; in the experiment on SNB-75 CNS, 55.6%; in the experiment with SNB-19 CNS, 77.1%; with U251 CNS it was 62.7%; with SK-MEL-5 melanoma, 63.5%; in the experiment with UACC-62 melanoma, 34.4%. Further, the growth is 60.4% in the experiment on LOX IMVI melanoma; 82% in the experiment with SK-MEL-28 melanoma; 83.5% in the experiment with SK-MEL-2 melanoma; 75.8% with EKVX NSCLC; 71.2% with SN12C renal; 44.8% with UO-31 renal. Further, the growth was 97.7% with TK-10 renal; 64.1% in the experiment with ACHN renal; 73.9% with A498 renal; 18.7% with CCRF-CEM leukemia; 32.3% in the experiment on MOLT-4 leukemia.
Regarding `O=C1CCNC1`, the growth was 106% in the experiment with HT29 colon; 100% with SNB-75 CNS; 102% with SNB-19 CNS; 87.4% with U251 CNS; 95.7% with PC-3 prostate; 104% in the experiment on SK-MEL-5 melanoma. Also, the growth is 103% in the experiment on UACC-62 melanoma; 113% in the experiment with LOX IMVI melanoma; 102% in the experiment with SK-MEL-28 melanoma; 103% in the experiment with SN12C renal; 92.1% in the experiment with UO-31 renal; 100% in the experiment with TK-10 renal. The growth was 101% with ACHN renal, 113% in the experiment with CAKI-1 renal, 94.9% in the experiment on A498 renal and 98.8% in the experiment on MOLT-4 leukemia.
Turning to `CCn1cc(C(=O)O)c(=O)c2cc(F)c(N3CCN(S(=O)(=O)c4ccc(Cl)cc4)CC3)cc21`, the growth in the experiment with HT29 colon is 7.87% (active); with SNB-75 CNS it was 41.8%; in the experiment with SNB-19 CNS it was 20.6%; in the experiment with U251 CNS it was 12%; in the experiment on PC-3 prostate, 25.3%; in the experiment with SK-MEL-5 melanoma, 26.6%. In addition, the growth in the experiment with UACC-62 melanoma was 21.5%; in the experiment with LOX IMVI melanoma, 19.9%; in the experiment with SK-MEL-28 melanoma, 44.6%; in the experiment on SK-MEL-2 melanoma it was 43.8%; with EKVX NSCLC, 78.1%; in the experiment with SN12C renal it was 11.6%. The growth is 51.1% in the experiment with UO-31 renal; 53.6% in the experiment on TK-10 renal; 43.6% in the experiment with CAKI-1 renal; -6.18% (active) with A498 renal; -0.845% (active) in the experiment with CCRF-CEM leukemia; 23.6% with MOLT-4 leukemia.
As for `OCC(O)C(O)CC1SCCS1` (centres undefined), the growth is 101% in the experiment with HT29 colon; 94.7% in the experiment with SNB-75 CNS; 94.8% with SNB-19 CNS; 99.9% in the experiment with U251 CNS; 102% in the experiment on PC-3 prostate; 97.7% with UACC-62 melanoma. Besides, the growth in the experiment on LOX IMVI melanoma was 91.8%; in the experiment on SK-MEL-28 melanoma it was 110%; in the experiment with SK-MEL-2 melanoma, 107%; with EKVX NSCLC it was 97.2%; in the experiment on SN12C renal, 97.9%; with UO-31 renal, 78%. The growth in the experiment on TK-10 renal was 96.5%; in the experiment on ACHN renal, 103%; in the experiment on CAKI-1 renal, 98%; with A498 renal it was 101%; with CCRF-CEM leukemia, 90.6%; with MOLT-4 leukemia, 84.8%.
For the compound `Cc1cc2cn3c4ccc(O)cc4nc(N)c3c2cc1C`, the growth in the experiment on HT29 colon was -65.6% (active); in the experiment on SNB-19 CNS, 29.1%; with U251 CNS, -5.52% (active); with PC-3 prostate, 25.4%; with SK-MEL-5 melanoma, -62.4% (active); in the experiment with UACC-62 melanoma, 46.9%. For the same compound, the growth with LOX IMVI melanoma is 27.4%; with SK-MEL-28 melanoma it was -4.38% (active); with EKVX NSCLC, 37.2%; in the experiment with SN12C renal, 44.6%; in the experiment with UO-31 renal it was 6.2% (active); in the experiment on TK-10 renal it was 5.03% (active). Moreover, the growth with ACHN renal was 7.58% (active); in the experiment with CAKI-1 renal, -4.28% (active); with A498 renal it was 21.1%; with CCRF-CEM leukemia, 11.5%; in the experiment with MOLT-4 leukemia, 5.17% (active).
As to `O=C(CCCC(=O)Nc1ccc(Cn2nnc3cc(Cl)c(Cl)cc32)cc1)Nc1ccc(CN2N=NC3C=C(Cl)C(Cl)=CC32)cc1` (centres undefined), the growth was 86.5% in the experiment on HT29 colon; 70.3% in the experiment on SNB-75 CNS; 86.2% in the experiment on SNB-19 CNS; 84.2% in the experiment on U251 CNS; 60.2% in the experiment with PC-3 prostate; 89.8% in the experiment on SK-MEL-5 melanoma. Besides, the growth with UACC-62 melanoma is 62.3%; with LOX IMVI melanoma, 78.8%; in the experiment on SK-MEL-28 melanoma it was 103%; with SK-MEL-2 melanoma, 87.7%; with EKVX NSCLC, 75.6%; with SN12C renal it was 89.9%. Also, the growth in the experiment with UO-31 renal is 50.4%; in the experiment with TK-10 renal, 107%; in the experiment with ACHN renal, 83.8%; in the experiment on A498 renal, 78.3%; in the experiment with CCRF-CEM leukemia it was 68.1%; with MOLT-4 leukemia it was 83.2%.
For `O=c1[nH]c2cc(O)ccc2n2cc3c(F)cccc3c12`, the growth with HT29 colon was 46.2%; in the experiment on SNB-19 CNS it was 42.3%; in the experiment with U251 CNS, 27.6%; in the experiment with PC-3 prostate, 46.4%; in the experiment on SK-MEL-5 melanoma, 8.21% (active); with UACC-62 melanoma, 39.8%. For the same compound, the growth in the experiment on LOX IMVI melanoma was 36.8%; with SK-MEL-28 melanoma, 24.7%; with EKVX NSCLC, 25.2%; with SN12C renal, 53.6%; with UO-31 renal it was 12%; in the experiment with TK-10 renal it was 6.81% (active). Also, the growth with ACHN renal is 24.5%; in the experiment with CAKI-1 renal it was -8.76% (active); in the experiment with A498 renal it was 39.5%; with CCRF-CEM leukemia, 49%; with MOLT-4 leukemia it was 6.71% (active).
As for `O=c1c(N=Nc2nccs2)c(-c2ccccc2)[nH]n1-c1nc(-c2ccccc2)cs1`, the growth was 32.2% in the experiment on HT29 colon; 61% with SNB-75 CNS; 24.4% with SNB-19 CNS; 32.8% in the experiment with PC-3 prostate; 15.2% in the experiment on SK-MEL-5 melanoma; 12.3% in the experiment on UACC-62 melanoma. Also, the growth in the experiment with LOX IMVI melanoma was 44.3%; in the experiment on SK-MEL-28 melanoma, 47.1%; in the experiment on EKVX NSCLC, 53.1%; in the experiment with SN12C renal it was 35%; with UO-31 renal it was 36.4%; in the experiment on TK-10 renal, 45.6%. In addition, the growth in the experiment with ACHN renal is 35.4%; in the experiment on CAKI-1 renal it was 35.6%; with CCRF-CEM leukemia, 25.5%; in the experiment on MOLT-4 leukemia it was 30.3%.
As to `Cc1ccc(C(C)C)c(OCc2ccc(C(=O)N/N=C/c3cccc(O)c3O)cc2)c1`, the growth is 39.6% with HT29 colon; 44.7% in the experiment with SNB-75 CNS; 45.6% with SNB-19 CNS; 28.3% in the experiment with U251 CNS; 39.4% in the experiment on PC-3 prostate; 38.6% in the experiment with SK-MEL-5 melanoma. The growth in the experiment with UACC-62 melanoma was 30.8%; in the experiment on LOX IMVI melanoma, -12.3% (active); in the experiment with SK-MEL-28 melanoma it was 42.8%; with SK-MEL-2 melanoma it was 71.5%; in the experiment with EKVX NSCLC, 49.1%; in the experiment with SN12C renal, 35%. Moreover, the growth in the experiment on UO-31 renal is 16.1%; in the experiment on TK-10 renal it was 74%; in the experiment on ACHN renal, 12.8%; in the experiment on CAKI-1 renal, 31.6%; in the experiment on A498 renal, 90.2%; with CCRF-CEM leukemia it was 6.92% (active). Besides, the growth in the experiment with MOLT-4 leukemia was 7.88% (active).
With `CC(=O)Nc1nc(C)c(C(=O)NN)s1`, the growth is 106% in the experiment with HT29 colon; 88.8% in the experiment with SNB-75 CNS; 94.4% with SNB-19 CNS; 92.1% in the experiment with U251 CNS; 84.4% in the experiment on PC-3 prostate; 102% with SK-MEL-5 melanoma. The growth in the experiment on UACC-62 melanoma was 91.9%; in the experiment with LOX IMVI melanoma, 96.1%; in the experiment on SK-MEL-28 melanoma it was 100%; with SK-MEL-2 melanoma, 24.7%; in the experiment on EKVX NSCLC, 143%; in the experiment with SN12C renal, 95.2%. Moreover, the growth in the experiment with UO-31 renal is 86.1%; with TK-10 renal it was 203%; in the experiment on ACHN renal, 93.6%; with CAKI-1 renal, 125%; with CCRF-CEM leukemia, 94.9%.
Turning to `CCCCCCCCCCC1OC(C)CC(C)O1` (centres undefined), the growth in the experiment on HT29 colon is 106%; in the experiment with SNB-75 CNS, 95.4%; in the experiment with SNB-19 CNS, 109%; with U251 CNS it was 105%; in the experiment on PC-3 prostate, 101%; with SK-MEL-5 melanoma, 107%. For the same compound, the growth in the experiment with UACC-62 melanoma was 107%; with SK-MEL-28 melanoma it was 102%; in the experiment on SK-MEL-2 melanoma, 105%; in the experiment on SN12C renal, 103%; in the experiment with UO-31 renal, 90.9%; in the experiment on TK-10 renal it was 100%. In addition, the growth in the experiment on ACHN renal is 97.8%; with CAKI-1 renal it was 95.7%; in the experiment with A498 renal, 102%; in the experiment with MOLT-4 leukemia, 86.7%.
